In PubChem BioAssay AID1986 (Sanford-Burnham Center for Chemical Genomics, 2009) one finds inhibition data, which are given here for 60 compounds.

About 890 (0.31%) of roughly 290,000 compounds were called active. The sample holds actives, similar compounds and a random draw of the others, so the mix is not that of the screen. Cut-off read from the data, not from the text of the source: active = inhibition mostly above about 52% (no sharp cut-off); inactive = mostly below about 76%.

The nature of this experiment: inhibitors of HIV fusion peptide binding, primary screen, biochemical, uHTS, fluorescence dequenching (AID 1986). The settings on record: cell-free peptide binding, 30 min, stronger effect = higher value.
Where [1] appears, read: measured here: repeat confirmation average inhibition, at 18.6 µM.

`CCOc1ccc(NC(=O)CN2CCN(C3c4ccccc4-c4ccccc43)CC2)cc1`: the inhibition (at 20 µM) was 0.9% (inactive).

`COc1ccccc1/C=C/C(=O)NCC(=O)n1nc(C)cc1C`: for the setting “at 20 µM”, the inhibition is 0.9% (inactive).

On to `COCCN(C(=O)Nc1ccc(OC)cc1OC)C1CCN(C(C)C)CC1`, for which the inhibition (at 20 µM) is -0.7% (inactive).

For the compound `COc1cc(/C=C2\SC(=O)NC2=O)ccc1Oc1ccc([N+](=O)[O-])cn1`, the inhibition (at 20 µM) was 13.1% (inactive).

For the compound `Cc1cc(C)n2nc(C(=O)N/N=C/c3ccco3)nc2n1`, the inhibition (at 20 µM) was -0.3% (inactive).

On to `COCCCn1c(=O)/c(=C\c2ccccc2OC(C)C)s/c1=C(/C#N)C(=O)Nc1ccc(C(=O)O)cc1`, for which the inhibition (at 20 µM) is 77.3% (active).

For the compound `CCC(C)[C@H](NC(=O)[C@@H]1Cc2c([nH]c3ccccc23)C2c3ccccc3C(=O)N21)C(=O)N1CCC[C@@H]1C(=O)O` (some centres undefined), the inhibition (at 20 µM) is 6.9% (inactive).

In the case of `O=C1N/C(=C/c2ccc(N3CCCC3)cc2)C(=O)N1c1ccccc1`, the inhibition (at 20 µM) is 4.9% (inactive).

`CCc1nc(N[C@@H](CC(C)C)C(=O)O)c2oc3ccccc3c2n1`: the inhibition (at 20 µM) was 4.3% (inactive).

`CC[C@@H](C(=O)[C@@H](C)[C@@H](O)[C@H](C)CCc1ccc(C)c(O)c1C(=O)O)[C@H]1O[C@](CC)([C@H]2CC[C@](O)(CC)[C@H](C)O2)C[C@@H]1C`: the inhibition (at 20 µM) is 56.3% (active).

Turning to `Oc1ccccc1N1CCN(C(=S)NCCc2ccccc2)CC1`, under “at 20 µM”, the inhibition is 9.4% (inactive).

With `O=c1c2[nH]c3cccc(Cl)c3c2ncn1Cc1ccncc1`, the inhibition (at 20 µM) is 0.2% (inactive).

As for `O=C(COC(=O)c1ccc([N+](=O)[O-])s1)NC(c1ccccc1)c1ccccc1`, where the note is “at 20 µM”, the inhibition was 0% (inactive).

Turning to `Oc1ccc(Cl)cc1N=Nc1ccccc1`, the inhibition (at 20 µM) was -2.6% (inactive).

For the compound `Cc1cc(-c2csc(NC(=O)c3ccc(C#N)cc3)n2)c(C)n1Cc1ccccc1`, the inhibition (at 20 µM) was 15.9% (inactive).

Regarding `COC(=O)c1cccc(Cn2nnc3ccccc3c2=O)c1`, the inhibition (at 20 µM) was 0.9% (inactive).

With `Cc1cccc2cc(C(c3nnnn3Cc3ccc4c(c3)OCO4)N3CCCC3)c(=O)[nH]c12` (centres undefined), for the setting “at 20 µM”, the inhibition was -1.7% (inactive).

Take `Cc1ccc(-c2nn(CCC(=O)O)cc2/C=C\C(=O)c2ccc(Br)cc2)cc1`: the inhibition (at 20 µM) is 48.6% (inactive).

With `Cc1cc(C)n(C(=O)c2ccc(Cl)c(F)c2F)n1`, for the setting “at 20 µM”, the inhibition was -0.2% (inactive).

Regarding `O=C(O)CCCCC1CCSS1` (centres undefined), the inhibition (at 20 µM) was 63.2% (active).

For `O=C(Nc1cccc(C(=O)Nc2ccc(Cl)cn2)c1)c1ccccc1`, the inhibition (at 20 µM) was 7.8% (inactive).

Turning to `COc1cc(NC(=O)c2cnn3c(C(F)F)cc(C4CC4)nc23)c(OC)cc1Cl`, the inhibition (at 20 µM) was -0.3% (inactive).

Take `COc1cc(N2CCCC2)c(OC)cc1/C=C(/C#N)c1ccc(Br)cc1`: under “at 20 µM”, the inhibition is -0.2% (inactive).

On to `Cc1ccc(OCc2cc(C(=O)N(C)CC3CCOCC3)no2)cc1C`, for which the inhibition (at 20 µM) was -2% (inactive).

For `COC(=O)CN1C(=S)N(c2ccc(OC)cc2)C(=O)/C1=C/c1ccc(N2CCOCC2)cc1`, the inhibition (at 20 µM) is 73.4% (active).

`O=c1ccc(C(F)(F)F)cn1Cc1cc(=O)n2cc(Br)ccc2n1`: where the note is “at 20 µM”, the inhibition was 1.6% (inactive).

Regarding `COc1cc(/C=C2/C(=O)NN(c3cccc(Cl)c3)C2=O)cc(OC)c1O`, the inhibition was 104% (active) (at 20 µM) and 80.5% under setting [1].

Regarding `COc1cc2[nH]c(=O)n(CCCCCC(=O)NCCc3c[nH]c4ccccc34)c(=O)c2cc1OC`, the inhibition (at 20 µM) is 2.6% (inactive).

Regarding `Oc1ccc(Br)cc1Cn1nnc2ccccc21`, under “at 20 µM”, the inhibition was -0.3% (inactive).

Turning to `CCOc1ccc(C(=O)NC(=S)Nc2ccccn2)cc1[N+](=O)[O-]`, for the setting “at 20 µM”, the inhibition was -0.9% (inactive).

On to `COc1ccc(CNC(=O)Cn2nc(C(F)(F)F)cc2C)cc1`, for which, where the note is “at 20 µM”, the inhibition was -0.1% (inactive).

`Cc1ccc(N2C(=O)[C@@H]3C(C(=O)CN4C(=O)c5ccccc5C4=O)=NN[C@@H]3C2=O)c(C)c1`: the inhibition (at 20 µM) was -2.5% (inactive).

`COC(=O)CCc1nc2cc(Cl)ccc2n(Cc2ccccc2)c1=O`: under “at 20 µM”, the inhibition was 0% (inactive).

Turning to `O=C1N=C(N2CCCC2C(=O)O)S/C1=C\c1ccco1` (centres undefined), the inhibition (at 20 µM) was 52.2% (active).

As for `COC(=O)c1c(/N=C/NOCc2ccc(Cl)cc2)sc2c1CCN(c1ncc(C(F)(F)F)cc1Cl)C2`, under “at 20 µM”, the inhibition was -1.7% (inactive).

In the case of `Cc1[nH]c2ccccc2c1C(=O)C(=O)NCCc1c[nH]c2ccccc12`, the inhibition (at 20 µM) was 0.7% (inactive).

As to `COC(=O)c1cc(O)c(O)c(O)c1`, under “at 20 µM”, the inhibition is 11% (inactive).

For the compound `O=C(Nc1cccc2ncccc12)c1ccc(Cl)cc1`, under “at 20 µM”, the inhibition was -1% (inactive).

In the case of `O=C(NN=C1CCN(Cc2ccccc2)CC1)c1ccccc1O`, the inhibition (at 20 µM) is 3.9% (inactive).

Consider `O=C1c2cccc3c(N4CCCCC4)ccc(c23)C(=O)N1c1cccc(O)c1`, for which, where the note is “at 20 µM”, the inhibition is 148% (inactive).

For `CN(C)/N=C/c1c(O)ccc2ccccc12`, the inhibition (at 20 µM) was -5.1% (inactive).

`COc1cc2ccccc2cc1C(=O)NC(=S)Nc1cc(C(=O)O)ccc1C`: the inhibition was 51.6% (inactive) (at 20 µM) and -1.6% under setting [1].

For the compound `COc1ccc(/C=C/c2cccc[n+]2C)c(O)c1`, where the note is “at 20 µM”, the inhibition was 2.7% (inactive).

For the compound `CS(=O)(=O)C1=NN2C(=N)/C(=C\c3ccc(OCCOc4ccccc4)cc3)C(=O)N=C2S1`, under “at 20 µM”, the inhibition is 80.6% (active).

Turning to `Cc1ccc(S(=O)(=O)Nc2nc(-c3ccccc3)cs2)cc1`, the inhibition (at 20 µM) was 6.9% (inactive).

Take `COc1ccc(CCNC(=O)Cc2cc(OC)c(OC)cc2Br)cc1OC`: under “at 20 µM”, the inhibition was 1.9% (inactive).

Take `Cc1nc2c(C(=O)NCCc3ccccc3)c[nH]n2c(=O)c1Cl`: the inhibition (at 20 µM) is 5.3% (inactive).

As to `Cc1ccc(/C=C(\C#N)C(=O)NC(C)C)o1`, the inhibition (at 20 µM) is 1.4% (inactive).

In the case of `CCn1cc(/C=C/c2cc[n+](C)cc2)c2ccccc21`, the inhibition (at 20 µM) was 182% (inactive).

For the compound `O=C(CCCN1C(=O)/C(=C/c2ccccc2)SC1=S)Nc1ccc(C(=O)O)c(O)c1`, the inhibition (at 20 µM) was 60.7% (inactive) and the inhibition under setting [1] is 40.5%.

With `c1ccc2c(c1)nc(CN1CCOCC1)n1c3ccccc3nc21`, the inhibition (at 20 µM) is 2.2% (inactive).

Turning to `CCCN(CCC)S(=O)(=O)c1ccc(C(=O)OCCN2C(=O)c3cccc4c(N5CCOCC5)ccc(c34)C2=O)cc1`, for the setting “at 20 µM”, the inhibition is 63.4% (active).

`Cc1ccc(N2C(=O)/C(=C\c3ccco3)SC2=S)cc1`: the inhibition was 71.5% (inactive) (at 20 µM) and -1.2% under setting [1].

As for `Cc1cc(C)c2c(c1)NC(c1cc3c(cc1Br)OCO3)C1CC=CC21` (centres undefined), where the note is “at 20 µM”, the inhibition is 7.4% (inactive).

As for `Cc1snc(SCc2cccc(Cl)c2)c1C#N`, the inhibition (at 20 µM) is -1.1% (inactive).

For the compound `CN(c1ccc(C(=O)N2CCCCC2)cc1)S(=O)(=O)c1cccs1`, the inhibition (at 20 µM) was 0.7% (inactive).

With `O=C(CN1C(=O)C2CC=CCC2C1=O)NCc1cccs1` (centres undefined), for the setting “at 20 µM”, the inhibition is -0.4% (inactive).

For `CCCC(C(=O)Nc1ccc2c(C)cc(=O)oc2c1)c1ccccc1` (centres undefined), the inhibition (at 20 µM) is 0.5% (inactive).

Consider `O=C(O)c1ccc(COc2ccccc2/C=C2\NC(=O)N(Cc3ccccc3)C2=O)cc1`, for which the inhibition (at 20 µM) is 31.4% (inactive).

As to `O=C(N/N=C/c1cc(Br)ccc1O)c1ccncc1`, for the setting “at 20 µM”, the inhibition is 3.3% (inactive).

The term inhibition denotes the relative decrease from the control value, in per cent.
